Laboratory results from PubChem BioAssay AID1159580 (chemical genetic matrix, 2015).
About 2,000 (36%) of roughly 5,500 compounds were called active. About 18% were inconclusive and are not listed. Cut-off read from the data, not from the text of the source: active = normalized growth mostly below about 0.91 (no sharp cut-off); inconclusive = no clear call, values can overlap the other calls; inactive = mostly above about 0.92. The list shows a part of the results.

Assay: chemical genetic growth profiling, strain panel (AID 1159580);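 note: tested at 20 µM; growth read once vehicle control cultures reached saturation at 30 °C; 1 = growth at the plate median or of vehicle wells; lower values mean less growth of the strain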
Details: growth OD

Measured: normalized growth

CCC(C(=O)O)c1ccccc1 (configuration not stated)
inactive: S. cerevisiae deletion strains, locus YJR075W, strain HOC1, stronger effect = lower value 1 | S. cerevisiae deletion strains, locus YKL009W, strain mrt4, stronger effect = lower value 1.01 | S. cerevisiae deletion strains, locus YKL068W, stronger effect = lower value 0.976 | S. cerevisiae deletion strains, locus YKL085W, strain MDH1 (second series), stronger effect = lower value 0.981 | S. cerevisiae deletion strains, locus YKL085W, strain MDH1, stronger effect = lower value 0.981 | S. cerevisiae deletion strains, locus YKL160W, strain elf1, stronger effect = lower value 0.996 | S. cerevisiae deletion strains, locus YKL190W, strain CNB1, stronger effect = lower value 1.01 | S. cerevisiae deletion strains, locus YKR001C, strain vps1, stronger effect = lower value 0.987 | S. cerevisiae deletion strains, locus YKR026C, strain gcn3, stronger effect = lower value 0.99 | S. cerevisiae deletion strains, locus YKR091W, strain srl3, stronger effect = lower value 0.99 | S. cerevisiae deletion strains, locus YLL001W, strain dnm1, stronger effect = lower value 0.986 | S. cerevisiae deletion strains, locus YLL026W, stronger effect = lower value 0.977 | S. cerevisiae deletion strains, locus YLL041C, strain sdh2, stronger effect = lower value 1 | S. cerevisiae deletion strains, locus YLR027C, strain aat2, stronger effect = lower value 1 | S. cerevisiae deletion strains, locus YLR039C, strain RIC1, stronger effect = lower value 0.958 | S. cerevisiae deletion strains, locus YLR058C, strain SHM2, stronger effect = lower value 1 | S. cerevisiae deletion strains, locus YLR102C, strain apc9, stronger effect = lower value 0.995 | S. cerevisiae deletion strains, locus YLR113W, strain HOG1, stronger effect = lower value 0.912 | S. cerevisiae deletion strains, locus YLR221C, strain rsa3, stronger effect = lower value 0.992 | S. cerevisiae deletion strains, locus YLR258W, strain gsy2, stronger effect = lower value 1 | S. cerevisiae deletion strains, locus YLR262C, strain YPT6 (second series), stronger effect = lower value 1.01 | S. cerevisiae deletion strains, locus YLR262C, strain YPT6, stronger effect = lower value 0.966 | S. cerevisiae deletion strains, locus YLR268W, strain sec22, stronger effect = lower value 1.01 | S. cerevisiae deletion strains, locus YLR320W, strain mms22, stronger effect = lower value 0.989 | S. cerevisiae deletion strains, locus YLR330W, strain CHS5, stronger effect = lower value 1 | S. cerevisiae deletion strains, locus YLR342W, strain FKS1 (second series), stronger effect = lower value 0.994 | S. cerevisiae deletion strains, locus YLR342W, strain FKS1, stronger effect = lower value 0.998 | S. cerevisiae deletion strains, locus YLR357W, strain rsc2, stronger effect = lower value 0.951 | S. cerevisiae deletion strains, locus YLR370C, strain arc18, stronger effect = lower value 0.977 | S. cerevisiae deletion strains, locus YLR371W, strain rom2, stronger effect = lower value 1.01 | S. cerevisiae deletion strains, locus YLR384C, strain iki3, stronger effect = lower value 0.97 | S. cerevisiae deletion strains, locus YLR418C, strain cdc73, stronger effect = lower value 1.03 | S. cerevisiae deletion strains, locus YML016C, strain PPZ1, stronger effect = lower value 1 | S. cerevisiae deletion strains, locus YML032C, strain rad52, stronger effect = lower value 0.997 | S. cerevisiae deletion strains, locus YML120C, strain ndi1, stronger effect = lower value 0.979 | S. cerevisiae deletion strains, locus YML124C, strain tub3, stronger effect = lower value 1 | S. cerevisiae deletion strains, locus YMR058W, strain fet3, stronger effect = lower value 0.986 | S. cerevisiae deletion strains, locus YMR078C, strain ctf18, stronger effect = lower value 0.996 | S. cerevisiae deletion strains, locus YMR125W, strain sto1, stronger effect = lower value 0.977 | S. cerevisiae deletion strains, locus YMR129W, stronger effect = lower value 0.992 | S. cerevisiae deletion strains, locus YMR205C, strain PFK2, stronger effect = lower value 0.996 | S. cerevisiae deletion strains, locus YMR223W, strain ubp8, stronger effect = lower value 1 | S. cerevisiae deletion strains, locus YMR231W, strain pep5, stronger effect = lower value 0.992 | S. cerevisiae deletion strains, locus YMR263W, strain SAP30, stronger effect = lower value 1.01 | S. cerevisiae deletion strains, locus YMR307W, strain GAS1, stronger effect = lower value 1.07 | S. cerevisiae deletion strains, locus YNL067W, strain RPL9B, stronger effect = lower value 1.03 | S. cerevisiae deletion strains, locus YNL071W, strain lat1, stronger effect = lower value 0.989 | S. cerevisiae deletion strains, locus YNL128W, strain TEP1, stronger effect = lower value 1.02 | S. cerevisiae deletion strains, locus YNL153C, strain GIM3, stronger effect = lower value 1 | S. cerevisiae deletion strains, locus YNL183C, strain NPR1, stronger effect = lower value 0.905 | S. cerevisiae deletion strains, locus YNL209W, strain ssb2, stronger effect = lower value 0.989 | S. cerevisiae deletion strains, locus YNL233W, strain BNI4, stronger effect = lower value 0.999 | S. cerevisiae deletion strains, locus YNL248C, strain rpa49, stronger effect = lower value 0.984 | S. cerevisiae deletion strains, locus YNL250W, strain rad50, stronger effect = lower value 0.975 | S. cerevisiae deletion strains, locus YNL271C, strain bni1, stronger effect = lower value 0.988 | S. cerevisiae deletion strains, locus YNL298W, strain CLA4, stronger effect = lower value 0.989 | S. cerevisiae deletion strains, locus YNL307C, strain MCK1, stronger effect = lower value 0.999 | S. cerevisiae deletion strains, locus YNL322C, strain KRE1 (second series), stronger effect = lower value 0.972 | S. cerevisiae deletion strains, locus YNL322C, strain KRE1, stronger effect = lower value 1 | S. cerevisiae deletion strains, locus YNR049C, strain mso1, stronger effect = lower value 1.01 | S. cerevisiae deletion strains, locus YNR052C, strain pop2, stronger effect = lower value 0.99 | S. cerevisiae deletion strains, locus YOL006C, strain TOP1, stronger effect = lower value 1.03 | S. cerevisiae deletion strains, locus YOL012C, strain htz1 2.17 | S. cerevisiae deletion strains, locus YOL147C, strain pex11, stronger effect = lower value 0.998 | S. cerevisiae deletion strains, locus YOR001W, strain rrp6, stronger effect = lower value 0.974 | S. cerevisiae deletion strains, locus YOR061W, strain CKA2, stronger effect = lower value 1 | S. cerevisiae deletion strains, locus YOR069W, strain VPS5, stronger effect = lower value 1 | S. cerevisiae deletion strains, locus YOR070C, strain gyp1, stronger effect = lower value 0.976 | S. cerevisiae deletion strains, locus YOR080W, strain dia2, stronger effect = lower value 0.984 | S. cerevisiae deletion strains, locus YOR083W, strain WHI5, stronger effect = lower value 0.994 | S. cerevisiae deletion strains, locus YOR106W, strain vam3, stronger effect = lower value 0.989 | S. cerevisiae deletion strains, locus YOR136W, strain idh2, stronger effect = lower value 1.01 | S. cerevisiae deletion strains, locus YOR144C, strain elg1, stronger effect = lower value 0.999 | S. cerevisiae deletion strains, locus YOR184W, strain ser1, stronger effect = lower value 0.992 | S. cerevisiae deletion strains, locus YOR231W, strain MKK1, stronger effect = lower value 0.951 | S. cerevisiae deletion strains, locus YOR265W, strain rbl2, stronger effect = lower value 1 | S. cerevisiae deletion strains, locus YOR270C, strain vph1, stronger effect = lower value 1.02 | S. cerevisiae deletion strains, locus YOR290C, strain snf2, stronger effect = lower value 0.976 | S. cerevisiae deletion strains, locus YOR316C, strain cot1, stronger effect = lower value 1 | S. cerevisiae deletion strains, locus YPL051W, strain arl3, stronger effect = lower value 0.964 | S. cerevisiae deletion strains, locus YPL055C, strain LGE1, stronger effect = lower value 1.03 | S. cerevisiae deletion strains, locus YPL078C, strain atp4, stronger effect = lower value 0.974 | S. cerevisiae deletion strains, locus YPL106C, strain sse1, stronger effect = lower value 0.97 | S. cerevisiae deletion strains, locus YPL240C, strain hsp82, stronger effect = lower value 0.988 | S. cerevisiae deletion strains, locus YPL241C, strain CIN2, stronger effect = lower value 1.01 | S. cerevisiae deletion strains, locus YPL256C, strain CLN2, stronger effect = lower value 0.907 | S. cerevisiae deletion strains, locus YPR119W, strain clb2, stronger effect = lower value 0.994 | S. cerevisiae deletion strains, locus YPR141C, strain kar3, stronger effect = lower value 0.976 | S. cerevisiae deletion strains, locus YPR163C, strain tif3, stronger effect = lower value 1 | S. cerevisiae deletion strains, locus YPR167C, strain met16, stronger effect = lower value 0.999 | S. cerevisiae deletion strains, strain wtn01, stronger effect = lower value 0.999 | S. cerevisiae strains, strain wild type, stronger effect = lower value 1
